About 83,000 compounds went through this panel and 20% of them were active in at least one assay; those are over-represented in the sample as a whole.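 Each cell line was grown in a 96-well plate and treated with one concentration of compound for 48 hours. Values below 10 were considered active.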 The source made the active and inactive calls.
Tests used:
Assay in all cases: NCI-60 one-dose screen, 48 h (100 = growth as untreated, 0 = no growth, -100 = all killed)
Settings in all cases: 10 µM unless noted
SK-MEL-2 melanoma = tested on: SK-MEL-2 melanoma
EKVX NSCLC = tested on: EKVX NSCLC
SN12C renal = tested on: SN12C renal
TK-10 renal = tested on: TK-10 renal
ACHN renal = tested on: ACHN renal
CAKI-1 renal = tested on: CAKI-1 renal
A498 renal = tested on: A498 renal
CCRF-CEM leukemia = tested on: CCRF-CEM leukemia
MOLT-4 leukemia = tested on: MOLT-4 leukemia
UO-31 renal = tested on: UO-31 renal

Measured: growth

CC(C)(C)OC(=O)Nc1ccc2c(c1)C(NC(=O)Nc1cccc(C#N)c1)CC(C)(C)O2 (stereo not drawn)
inactive: SK-MEL-2 melanoma 36.3% | EKVX NSCLC 32.2% | SN12C renal 62.9% | TK-10 renal 39.3% | ACHN renal 50.9% | CAKI-1 renal 39.2% | A498 renal 57.5% | CCRF-CEM leukemia 41.7% | MOLT-4 leukemia 17.1%

Cc1ccc(C(=O)C2=C(O)C(=O)N(Cc3cccnc3)C2c2ccccc2F)o1 (stereo not drawn)
inactive: SK-MEL-2 melanoma 92.1% | EKVX NSCLC 97.7% | SN12C renal 95.7% | ACHN renal 98.5% | CAKI-1 renal 105% | A498 renal 95% | MOLT-4 leukemia 90.3%

O=C(Nc1ccccc1-c1nc2ccccc2c(=O)[nH]1)c1cc2ccccc2[nH]1
inactive: SK-MEL-2 melanoma 96.4% | EKVX NSCLC 78.9% | SN12C renal 94.7% | TK-10 renal 111% | ACHN renal 86.7% | CAKI-1 renal 81.8% | A498 renal 119% | CCRF-CEM leukemia 97.4% | MOLT-4 leukemia 95.6%

COc1ccc2[nH]c(O)c(C(=Nc3ccc(N(C)C(=O)CN4CCN(C)CC4)cc3)c3ccccc3)c2c1
active: A498 renal -11.3%
inactive: SK-MEL-2 melanoma 33.2% | EKVX NSCLC 52.3% | SN12C renal 20% | TK-10 renal 51.8% | ACHN renal 25.3% | CAKI-1 renal 24.6% | MOLT-4 leukemia 14.6%

CC(=O)O[C@]1(C(C)=O)CCC2C3C[C@H](C)C4=CC(=O)CC[C@]4(C)C3CC[C@@]21C (stereo partly drawn)
inactive: SK-MEL-2 melanoma 98.1% | EKVX NSCLC 72.6% | SN12C renal 63.1% | TK-10 renal 106% | ACHN renal 96.6% | CAKI-1 renal 73.8% | A498 renal 103% | CCRF-CEM leukemia 81.8% | MOLT-4 leukemia 81.7%

COc1ccc(-c2[nH]c(=S)n(C(CC3(C)NCC(=O)N3n3c(-c4ccccc4)cc(C)nc3=S)c3ccc(OC)cc3)c(=O)c2Br)cc1 (stereo not drawn)
inactive: SK-MEL-2 melanoma 73.5% | SN12C renal 65.5% | UO-31 renal 38.6% | TK-10 renal 63.5% | ACHN renal 67.5% | CAKI-1 renal 31.4% | CCRF-CEM leukemia 57.5% | MOLT-4 leukemia 54.6%
active: A498 renal -10.4%

COc1ccc(C2CC(c3cccc(OC)c3)=NN2C(=O)c2cc(OC)c(OC)c(OC)c2)cc1 (stereo not drawn)
inactive: SK-MEL-2 melanoma 35.9% | SN12C renal 39.6% | UO-31 renal 27.4% | TK-10 renal 36.8% | ACHN renal 46.9% | CAKI-1 renal 23.6%
active: A498 renal -0.548% | CCRF-CEM leukemia 8.7% | MOLT-4 leukemia 9.31%

N#Cc1c(-c2cccc(Cl)c2)cc(-c2cccc(F)c2)[nH]c1=O
inactive: EKVX NSCLC 95.1% | SN12C renal 91.1% | UO-31 renal 80.7% | TK-10 renal 94% | ACHN renal 90.3% | CAKI-1 renal 89.6% | A498 renal 59.4%

NS(=O)(=O)c1ccc(-n2nc(C(=O)N/N=C\c3ccc(F)cc3)cc2-c2ccc(Cl)cc2)cc1
inactive: SK-MEL-2 melanoma 96.5% | SN12C renal 90.7% | UO-31 renal 62.4% | TK-10 renal 136% | ACHN renal 90% | CAKI-1 renal 60.6% | A498 renal 68.5% | CCRF-CEM leukemia 103% | MOLT-4 leukemia 89.2%

CCCc1cc2c(=O)c(C(=O)OC)c[nH]c2cc1N(CC)CC
inactive: SK-MEL-2 melanoma 93.9% | SN12C renal 94.7% | UO-31 renal 82.6% | TK-10 renal 101% | ACHN renal 92.7% | CAKI-1 renal 94.9% | A498 renal 107% | MOLT-4 leukemia 98.2%

C=C(C)[C@@H]1CC[C@]2(C(=O)NC3CCCCC3)CC[C@]3(C)[C@H](CC[C@@H]4[C@@]5(C)CCCNC(C)(C)[C@@H]5CC[C@]43C)[C@@H]12
inactive: SK-MEL-2 melanoma 35% | SN12C renal 61.6% | UO-31 renal 61.5% | TK-10 renal 86.5% | ACHN renal 51% | CAKI-1 renal 26.4% | A498 renal 68.7%
active: MOLT-4 leukemia -2.14%

COc1cccc(C(=O)NCCCNc2cc(-c3cn(-c4ccccc4)nc3-c3cccc(OC)c3)ccn2)c1
inactive: SK-MEL-2 melanoma 70.2% | SN12C renal 61.1% | UO-31 renal 26.6% | TK-10 renal 55.2% | ACHN renal 60.9% | CAKI-1 renal 65.4% | A498 renal 49.2% | CCRF-CEM leukemia 24.7%

COc1ccc2c(c1)C(=O)/C(=C/c1ccc(OCC(=O)Nc3nccs3)cc1)O2
inactive: SK-MEL-2 melanoma 112% | SN12C renal 48.2% | TK-10 renal 93.9% | ACHN renal 49% | A498 renal 99.7%
active: UO-31 renal -80.8% | CAKI-1 renal -78.4% | MOLT-4 leukemia -72.9%

CCN1C(=O)N(CC)C2Nn3c(s/c(=C4\C(=O)N(C)c5ccccc54)c3=O)=NC21 (stereo not drawn)
inactive: SK-MEL-2 melanoma 48.2% | SN12C renal 43.4% | UO-31 renal 48.6% | ACHN renal 46.9% | CAKI-1 renal 36% | CCRF-CEM leukemia 35.8% | MOLT-4 leukemia 60.5%
active: TK-10 renal 8.83% | A498 renal -2.65%

COc1ccc(-c2nc(SCCC(C)C)nc(N/N=C\c3cccc([N+](=O)[O-])c3)c2C#N)cc1
active: UO-31 renal 7.32%
inactive: SK-MEL-2 melanoma 80.4% | SN12C renal 35.5% | TK-10 renal 42.5% | ACHN renal 15.8% | CAKI-1 renal 22.6% | A498 renal 41.2% | CCRF-CEM leukemia 45.8% | MOLT-4 leukemia 73.1%

CCN(CC)S(=O)(=O)c1cccc(-c2ccc3c(NC(=O)C4CC4)n[nH]c3c2)c1
active: SK-MEL-2 melanoma -16.9% [6.25 µM] | A498 renal 9.92% [6.25 µM]
inactive: SN12C renal 38.8% [6.25 µM] | UO-31 renal 36% [6.25 µM] | ACHN renal 27.2% [6.25 µM] | CAKI-1 renal 37.7% [6.25 µM] | CCRF-CEM leukemia 17.6% [6.25 µM] | MOLT-4 leukemia 10.4% [6.25 µM]

COc1ccc(-c2nc3c(N)c(CO)c(C)nc3o2)cc1
inactive: SK-MEL-2 melanoma 105% | SN12C renal 106% | UO-31 renal 88.7% | TK-10 renal 85% | ACHN renal 112% | CAKI-1 renal 97% | MOLT-4 leukemia 96.3%
active: A498 renal -10.8%

COc1ccc(/C=N\NC(=O)c2cc(-c3ccc(Br)cc3)n(-c3ccc(S(N)(=O)=O)cc3)n2)cc1
inactive: SK-MEL-2 melanoma 54.3% | SN12C renal 63% | UO-31 renal 50.1% | TK-10 renal 29.1% | ACHN renal 44.3% | CAKI-1 renal 26.3% | CCRF-CEM leukemia 55.6% | MOLT-4 leukemia 62.3%
active: A498 renal -6.38%

Cc1ccc(NS(=O)(=O)c2ccc3c(c2)C2OCCC2C(c2ccc(C(=O)C(C)C)cc2)N3)cc1C (stereo not drawn)
inactive: SK-MEL-2 melanoma 72.9% | SN12C renal 52.3% | UO-31 renal 25.7% | TK-10 renal 63.5% | ACHN renal 32.3% | CAKI-1 renal 45.5% | A498 renal 40.1% | CCRF-CEM leukemia 60.3% | MOLT-4 leukemia 31.1%

CC(=O)N1N=C(c2ccc(Nc3nc(Nc4ccc(F)cc4)nc(Nc4ccc(F)cc4)n3)cc2)CC1c1cccc([N+](=O)[O-])c1 (stereo not drawn)
active: MOLT-4 leukemia 8.35%
inactive: SK-MEL-2 melanoma 62.5% | SN12C renal 98.1% | UO-31 renal 73% | TK-10 renal 104% | ACHN renal 93% | CAKI-1 renal 124% | A498 renal 78.9%

COC(=O)[C@]12CC[C@@H](C)[C@H](C)[C@@H]1C1=CC[C@@H]3[C@@]4(C)C(C=O)=C[C@@](C)(COS(C)(=O)=O)[C@@H]4C(=O)C[C@@]3(C)[C@]1(C)CC2
inactive: EKVX NSCLC 53.2% | SN12C renal 36.2% | UO-31 renal 34.2% | TK-10 renal 54.2% | ACHN renal 17.8% | CAKI-1 renal 53.3% | A498 renal 98.2%

C[C@@H]1N=C(c2ccc3ccccc3n2)Nc2nc3ccccn3c2C1=O
inactive: SK-MEL-2 melanoma 109% | SN12C renal 95.6% | UO-31 renal 70.1% | TK-10 renal 142% | ACHN renal 85.7% | CAKI-1 renal 82.1% | A498 renal 108% | CCRF-CEM leukemia 115% | MOLT-4 leukemia 100%

Cc1ccccc1NC(=O)N/C(N)=N/c1nc(C)c(C)s1
inactive: SK-MEL-2 melanoma 53.9% | SN12C renal 39.7% | UO-31 renal 54.9% | ACHN renal 46.5% | CAKI-1 renal 31.1% | MOLT-4 leukemia 30.1%
active: A498 renal -17.7%

Cc1ccc2nc(NC(=O)CSc3nc(Nc4ccc([N+](=O)[O-])cc4)c(C#N)c(-c4ccccc4)n3)sc2c1
inactive: SK-MEL-2 melanoma 104% | SN12C renal 97.9% | UO-31 renal 78.8% | TK-10 renal 101% | ACHN renal 90.7% | CAKI-1 renal 87.9% | A498 renal 116% | MOLT-4 leukemia 97.8%

COc1ccc2c(c1)[nH]c(=O)c1c3cccnc3cn21
active: CAKI-1 renal -14.4% | A498 renal -3.48%
inactive: SK-MEL-2 melanoma 68.9% | SN12C renal 13.4% | UO-31 renal 41% | TK-10 renal 61.8% | ACHN renal 30.5% | CCRF-CEM leukemia 23.1% | MOLT-4 leukemia 25.1%

O=c1cc(-c2ccc(Cl)cc2)[nH]c2ccccc12
inactive: SK-MEL-2 melanoma 79.7% | SN12C renal 96.9% | UO-31 renal 74.6% | TK-10 renal 110% | ACHN renal 85.6% | CAKI-1 renal 73.7% | A498 renal 75.1% | MOLT-4 leukemia 110%

O=C(N/N=C/c1ccncc1)c1ccc(C(F)(F)F)nc1Nc1cccc(C(F)(F)F)c1
inactive: SN12C renal 37.7% | TK-10 renal 16.8% | ACHN renal 17.1% | A498 renal 35.3%
active: SK-MEL-2 melanoma -10.9% | UO-31 renal 8.19% | CAKI-1 renal 6.02% | MOLT-4 leukemia 6.05%

N#Cc1c(-c2ccccn2)[nH]c(=S)[nH]c1=O
inactive: SK-MEL-2 melanoma 93.7% | SN12C renal 112% | UO-31 renal 84.6% | TK-10 renal 94.3% | ACHN renal 108% | CAKI-1 renal 98.8% | A498 renal 89.6% | MOLT-4 leukemia 99.3%

Cc1cc(=O)[nH]c(N=Nc2c(O)[nH]c3ccccc23)n1
inactive: SK-MEL-2 melanoma 103% | SN12C renal 102% | UO-31 renal 84.9% | TK-10 renal 112% | ACHN renal 101% | CAKI-1 renal 96.1% | A498 renal 127% | CCRF-CEM leukemia 94.6% | MOLT-4 leukemia 109%

Cc1ccc(/C=C/c2c(C(=O)/C=C/c3ccc(C(F)(F)F)cc3)c(C)nc3ccccc23)cc1
active: SK-MEL-2 melanoma -20% | SN12C renal -61.7% | UO-31 renal -98% | TK-10 renal -71.1% | ACHN renal -100% | CAKI-1 renal -91.1% | A498 renal -80.8% | CCRF-CEM leukemia 9.01% | MOLT-4 leukemia -4.49%

O=C(CCCCCCSc1nc(-c2ccccc2)cc(-c2ccc(Cl)cc2)n1)NO
active: ACHN renal 4.89% | CAKI-1 renal -7.71% | CCRF-CEM leukemia 0.872% | MOLT-4 leukemia 1.04%
inactive: SK-MEL-2 melanoma 81.3% | SN12C renal 20.7% | TK-10 renal 21.1% | A498 renal 24.2%

Reference: PubChem BioAssay (NCI)
